In the library only some 2.5% were active in any assay of this set; here they are far more common.
Pol kappa inh-1: DNA polymerase kappa (human) inhibition | Q9UBT6 | purified Pol kappa, fluorescent DNA synthesis assay, 10 min | Potency, µM (highest dose often 107 µM), without a hit: top-dose activity, negative = inhibition, most hits filed as inhibitors | 400,000 compounds, 0.53% hits | AID 588579; also: % is scaled to controls: 0 for no effect and ±100 for the full control effect
Target sequence (Q9UBT6 whole entry, looked up): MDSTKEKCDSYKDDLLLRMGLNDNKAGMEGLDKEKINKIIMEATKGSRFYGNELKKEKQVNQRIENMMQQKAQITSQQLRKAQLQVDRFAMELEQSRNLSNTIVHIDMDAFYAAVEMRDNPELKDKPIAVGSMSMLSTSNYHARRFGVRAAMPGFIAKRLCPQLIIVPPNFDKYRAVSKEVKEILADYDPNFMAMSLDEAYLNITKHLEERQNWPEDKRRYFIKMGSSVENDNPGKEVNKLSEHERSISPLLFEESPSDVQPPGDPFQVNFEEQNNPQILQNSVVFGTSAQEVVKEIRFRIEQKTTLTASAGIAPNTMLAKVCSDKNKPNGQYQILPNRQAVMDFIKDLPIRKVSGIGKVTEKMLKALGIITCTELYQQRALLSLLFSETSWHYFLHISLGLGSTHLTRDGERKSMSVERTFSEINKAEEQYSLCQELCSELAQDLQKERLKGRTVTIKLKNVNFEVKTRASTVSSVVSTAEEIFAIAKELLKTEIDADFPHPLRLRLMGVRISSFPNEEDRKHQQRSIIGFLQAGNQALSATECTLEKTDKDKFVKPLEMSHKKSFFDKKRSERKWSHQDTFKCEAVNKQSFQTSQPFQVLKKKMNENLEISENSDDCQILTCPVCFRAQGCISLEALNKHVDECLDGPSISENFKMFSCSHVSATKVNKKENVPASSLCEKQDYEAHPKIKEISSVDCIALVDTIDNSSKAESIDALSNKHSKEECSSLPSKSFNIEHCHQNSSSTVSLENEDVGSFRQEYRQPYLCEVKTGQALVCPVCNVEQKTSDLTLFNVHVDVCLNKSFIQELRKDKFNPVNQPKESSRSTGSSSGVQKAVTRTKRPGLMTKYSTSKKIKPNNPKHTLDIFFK
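First, compounds were pin-transferred onto 10 nM Pol kappa. After 15 min at room temperature, substrate was added to 50 nM final. Fluorescence was then measured kinetically at 0 and 10 min.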
L3MBTL1 inh-1: inhibitors of human L3MBTL1; Q9Y468; Potency, µM (titrated, usually from 57.1 µM), inactives show top-dose activity, negative = inhibition, usual class: inhibitors; 230,000 compounds, 0.66% hits; AID 485360; AlphaScreen L3MBTL1–H3K9me1 peptide binding; also: % is scaled to controls: 0 for no effect and ±100 for the full control effect; nearly all actives have a fitted effect of over 60% in size
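AlphaScreen proximity signal between nickel-chelate acceptor and streptavidin donor beads (final 10 ug/mL) reports binding of 50 nM L3MBTL1 to 75 nM biotin-H3 K9me1 peptide; complex incubated with compounds 30 min at room temperature; cefsulodin titration as control.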
Pol beta inh: DNA polymerase beta (human) inhibition. P06746. Pol beta primer extension/strand displacement, fluorescence kinetic. Potency, µM (highest dose often 114 µM), for inactives: top-dose activity change, negative = inhibition, hits mostly inhibitors. 340,000 compounds, 1.3% hits; also: % is scaled to controls: 0 for no effect and ±100 for the full control effect
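Values derive from four-parameter Hill fits of normalized kinetic data: reads at 0 and 10 min following addition of 50 nM substrate to 10 nM Pol beta preincubated 15 min with compound.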
Pol iota inh: DNA polymerase iota (human) inhibition; Q9UNA4; Pol iota fluorescent replication assay, 10 min; Potency, µM (top dose mostly 115 µM), inactives show at the highest dose activity, negative = inhibition, usual class: inhibitors; 390,000 compounds, 1% hits
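Fluorescent replication assay read twice, at 0 min and 10 min after adding 50 nM (final) substrate. Enzyme (10 nM) and compounds were first incubated 15 min at room temperature; enzyme-free buffer wells were negative controls.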
WRN inhibitor: inhibitors of human WRN helicase; Q14191; WRN helicase unwinding, fluorescent forked duplex, kinetic; Potency, µM (top dose mostly 114 µM), for the others: top-dose activity change, negative = inhibition, usual class: inhibitors; 360,000 compounds, 0.46% hits; AID 651768; also: % is scaled to controls: 0 for no effect and ±100 for the full control effect; nearly all actives have a fitted effect of over 55% in size
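WRN at 20 nM final preincubated with compound 15 min at room temperature; reaction started with 100 nM fluorophore/quencher forked duplex oligonucleotide and 2 mM ATP final. Unwinding followed kinetically by red fluorescence (ex 525, em 598 nm).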
Pol eta inh-1: blocks human DNA polymerase eta activity; recombinant Pol eta, fluorescent DNA replication assay; 390,000 compounds, 1.2% hits; AID 588591; Potency, µM (doses to about 114 µM), for the others: top-dose activity change, negative = inhibition, actives largely listed as inhibitors; Q9Y253; also: % is scaled to controls: 0 for no effect and ±100 for the full control effect
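Pol eta (10 nM) was preincubated with compounds for 15 min at room temperature, after which fluorescent replication substrate (50 nM final) was added to start the reaction. Fluorescence was read kinetically at 0 and 10 min.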
L3MBTL1 inh-2: blocks human L3MBTL1 methyl-lysine binding. shares compounds with L3MBTL1 inh-1. L3MBTL1 methyl-lysine binding inhibition, biochemical qHTS. Potency, µM, most hits filed as inhibitors. 500 compounds, 91% hits; also: nearly all actives have a fitted effect of over 70% in size
AlphaScreen ctr2: counter-screen for L3MBTL1 inhibitors: AlphaScreen signal interference; shares compounds with L3MBTL1 inh-1; AlphaScreen counterscreen, signal inhibition; Potency, µM (series often up to 57.1 µM), for inactives: top-dose activity change, negative = inhibition, usual class: inhibitors; 500 tested, under 10 active; AID 602224; also: 0% is about no effect
Pol iota confirm: Human Pol iota inhibitor confirmatory assay; shares compounds with Pol kappa inh-1; 1,500 compounds, 77% hits; Potency, µM, actives largely listed as inhibitors; Pol iota primer extension, TAMRA/BHQ fluorescence
Pol kappa inh-2: confirmation of human DNA polymerase kappa inhibitors. Potency, µM, actives largely listed as inhibitors. 920 compounds, 76% hits. AID 720501. purified Pol-kappa, fluorescent strand-displacement substrate. shares compounds with Pol eta inh-1
Pol eta inh-2: confirmation of human DNA polymerase eta inhibitors | Potency, µM, hits mostly inhibitors | AID 720502 | shares compounds with Pol eta inh-1 | 2,600 compounds, 64% hits | Pol eta primer extension, TAMRA/BHQ fluorescence, 10 min
* hit, by the source's call; [ ] = another dose, or the depositor's remark. Calls follow the shape of the dose curve; as a rule, active = well fitted curve in the direction sought with a large enough effect; inconclusive = small, poorly fitted or top-dose-only effect, or another doubt; inactive = no such curve, though single readings can be large; an effect the other way counts as inactive or inconclusive. Potency is read from the fitted curve at half-maximal effect.

Screening O=C(Nc1ccc(S(=O)(=O)Nc2ncccn2)cc1)c1ccc2ncsc2c1 returned Pol kappa inh-1 -26.3%, L3MBTL1 inh-1 20µM*, Pol beta inh inconclusive, Pol iota inh inconclusive, WRN inhibitor -4.3%, Pol eta inh-1 39.8µM*, L3MBTL1 inh-2 inconclusive, AlphaScreen ctr2 -0.8% and Pol eta inh-2 75.7*.
`Cc1nc(N)sc1-c1csc(Nc2cccc(C(=O)O)c2)n1` gave Pol kappa inh-1 25.1µM*, L3MBTL1 inh-1 22.4µM*, Pol beta inh inconclusive, Pol iota inh 11.2µM*, WRN inhibitor -12.8%[11.6 µM], Pol eta inh-1 39.8µM*, L3MBTL1 inh-2 21.2*, AlphaScreen ctr2 4.5%, Pol kappa inh-2 11.9* and Pol eta inh-2 47.8*.
For COc1cc(/C=C2\SC(=Nc3ccc(Cl)c(C(=O)O)c3)NC2=O)c(Br)c(Br)c1O the results were Pol kappa inh-1 39.8µM*, L3MBTL1 inh-1 31.6µM*, Pol beta inh 8.91µM*, Pol iota inh 22.4µM*, WRN inhibitor inconclusive, Pol eta inh-1 17.8µM*, L3MBTL1 inh-2 2.99*, AlphaScreen ctr2 inconclusive, Pol iota confirm 67*, Pol kappa inh-2 8.44* and Pol eta inh-2 inconclusive.
Screening Cc1ccccc1N=C1NC(=O)/C(=C/c2cccn2-c2cccc(C(=O)O)c2)S1 returned Pol kappa inh-1 79.4µM*, L3MBTL1 inh-1 39.8µM*, Pol beta inh 10µM*, Pol iota inh 20µM*, WRN inhibitor inconclusive, Pol eta inh-1 17.8µM*, L3MBTL1 inh-2 4.23*, AlphaScreen ctr2 -20.8%, Pol iota confirm 42.3*, Pol kappa inh-2 26.7* and Pol eta inh-2 26.9*.
CCCCOP(=O)(OCCCC)C(Nc1ccc(C(=O)OCC)cc1)c1ccncc1 (stereo not given) was read as Pol kappa inh-1 -8.3%, Pol beta inh -3.1%, Pol iota inh 12.7%, WRN inhibitor 0.8% and Pol eta inh-1 -29.0%.
Screening CCOC(=O)c1c2c3c(cccc3[nH]c1=O)C(=O)c1ccccc1-2 returned Pol kappa inh-1 0.3%, L3MBTL1 inh-1 1.1%, Pol beta inh 0.2%, Pol iota inh 41.3%, WRN inhibitor -13.8% and Pol eta inh-1 inconclusive.
For CCSc1nnc(-c2cccc(S(=O)(=O)N(CC)CC)c2)n1Cc1ccccc1 the results were Pol kappa inh-1 -1.4%, L3MBTL1 inh-1 1.4%, Pol beta inh -0.4%, Pol iota inh 6.5%, WRN inhibitor -1.6% and Pol eta inh-1 -13.2%.
Screening COC(=O)COc1ccc(C2Nc3c(Cl)ccc(C(=O)O)c3C3C=CCC32)cc1 (stereo not given) returned Pol kappa inh-1 inconclusive, L3MBTL1 inh-1 20µM*, Pol beta inh inconclusive, Pol iota inh inconclusive, WRN inhibitor 22.4µM*, Pol eta inh-1 28.2µM*, L3MBTL1 inh-2 16.8*, AlphaScreen ctr2 3.6% and Pol eta inh-2 47.8*.
For N#CCc1ccc(NC(=O)/C=C/c2ccc([N+](=O)[O-])o2)cc1 the results were Pol kappa inh-1 inconclusive, L3MBTL1 inh-1 3.98µM*, Pol beta inh inconclusive, Pol iota inh 44.7µM*, WRN inhibitor inconclusive, Pol eta inh-1 20µM*, L3MBTL1 inh-2 26.7*, AlphaScreen ctr2 11.0% and Pol eta inh-2 inconclusive.
Screening COc1ccc(C(C)=NNC(=O)c2cccc(S(=O)(=O)N3CCCC3)c2)cc1 returned Pol kappa inh-1 -2.7%, L3MBTL1 inh-1 -2.9%, Pol iota inh 30.4%, WRN inhibitor 0.8% and Pol eta inh-1 -1.8%.
`O=C1CCCC2=C1C(c1ccc(O)c(O)c1)c1c(ccc3ncccc13)N2` (stereo not given) gave Pol kappa inh-1 inconclusive, L3MBTL1 inh-1 2µM*, Pol beta inh 6.31µM*, Pol iota inh inconclusive, WRN inhibitor -18.3%[11.6 µM], Pol eta inh-1 25.1µM*, L3MBTL1 inh-2 21.2*, AlphaScreen ctr2 13.6%, Pol iota confirm 67* and Pol eta inh-2 inconclusive.
Cc1cccc(/C=C(\C(=O)O)c2ccc(S(=O)(=O)N3CCCC3)s2)c1 was read as Pol kappa inh-1 inconclusive, L3MBTL1 inh-1 28.2µM*, Pol iota inh inconclusive, WRN inhibitor inconclusive, Pol eta inh-1 12.6µM*, L3MBTL1 inh-2 5.32*, AlphaScreen ctr2 2.8%, Pol kappa inh-2 33.6* and Pol eta inh-2 inconclusive.
Cc1nnc(SCC(=O)NC2CCCCC2)n1N was read as Pol kappa inh-1 -9.8%, L3MBTL1 inh-1 -1.1%, Pol iota inh 8.5%, WRN inhibitor -2.3% and Pol eta inh-1 -3.2%.
`CC(C)(C)C(=O)Cn1ncc(Br)c(Br)c1=O` gave Pol kappa inh-1 3.3%, L3MBTL1 inh-1 1.7%, Pol beta inh 6.4%, Pol iota inh -6.1%, WRN inhibitor -10.0% and Pol eta inh-1 -2.8%.
Screening CC1=CC2=NC(=O)/C(=C\c3cccn3CCOc3ccccc3C)C(=N)N2O1 returned Pol kappa inh-1 -5.3%[60.1 µM], Pol beta inh -2.7%, Pol iota inh inconclusive, WRN inhibitor -9.1% and Pol eta inh-1 -11.4%.
Screening O=C1NC(=O)/C(=C\c2ccc(O)cc2O)S1 returned Pol kappa inh-1 11.2µM*, L3MBTL1 inh-1 3.98µM*, Pol beta inh 1.58µM*, Pol iota inh inconclusive, WRN inhibitor 35.5µM*, Pol eta inh-1 2.82µM*, L3MBTL1 inh-2 1.68*, AlphaScreen ctr2 inconclusive, Pol iota confirm 29.9* and Pol eta inh-2 26.9*.
Screening Cc1sc2ncn(CC(=O)N3CCN(c4cccc(Cl)c4)CC3)c(=O)c2c1S(=O)(=O)N1CCC(C)CC1 returned Pol kappa inh-1 4.7%, Pol beta inh -12.3%, Pol iota inh 16.8% and Pol eta inh-1 -17.0%.
Screening O=[N+]([O-])c1c(Nc2ccccc2)ccc2nonc12 returned Pol kappa inh-1 -12.1%, L3MBTL1 inh-1 -7.8%, Pol beta inh -18.6%, Pol iota inh 13.8%, WRN inhibitor -2.4% and Pol eta inh-1 2.8%.

Compound activity as filed in PubChem.
